IL-1B inflam inh: qHTS for Inhibitors of Inflammasome Signaling: IL-1-beta AlphaLISA Primary Screen | activity change, % at 57.5 µM | THP-1 LPS/ATP IL-1B secretion, AlphaLISA, 16 h; hits give low values | hit rate 4.7% among 360,000; in the data active = activity change below about -50%; inconclusive = mostly about -30% to -49%
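Secreted IL-1B measured by AlphaLISA bead assay after 16 h compound exposure of THP-1 cells; compounds (final up to 57.5 uM) added 1 h before LPS (250 ng/mL) and ATP (1.25 mM) stimulation; lower signal means less secretion.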
KB-V1 cytotox: qHTS assay for MDR1-selective chemotherapeutics: Primary screen using the drug-selected MDR subline cells KB-V1; KB-V1 MDR cells viability, CellTiter-Glo, 72 h; Potency, µM (titrated, usually from 46.1 µM), actives largely listed as cytotoxic; hit rate 3.4% among 400,000; AID 1347076, 2019; note: potency is the fitted concentration of half-maximal effect; nearly all actives have a fitted effect of over 60% in size
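Following 72 h at 37 degrees C with compound, KB-V1 cell viability was read by CellTiter-Glo luminescence, medium being phenol-red-free DMEM plus 10% FBS; concentration-response parameters came from normalized, curve-fitted qHTS data.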
KB-3-1 cytotox: qHTS assay for MDR1-selective chemotherapeutics: Primary screen using the parental adenocarcinoma cell KB-3-1; KB-3-1 viability, CellTiter-Glo ATP luminescence, 72 h; hit rate 1.4% among 400,000; Potency, µM (titrated, usually from 46.1 µM), hits mostly cytotoxic; AID 1347075, 2019; note: potency is the fitted concentration of half-maximal effect; nearly all actives have a fitted effect of over 60% in size
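Cells are dispensed, compounds pinned in, plates held at 37 °C for 72 h, then CellTiter-Glo is added and luminescence read after 10 minutes. Cell line: parental KB-3-1 in phenol-red-free DMEM, 10% FBS.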
HT1080-NT tox: qHTS for induction of synthetic lethality in tumor cells producing 2HG: qHTS for the HT-1080-NT fibrosarcoma cell line. hit rate 1.6% among 360,000. AID 686970, 2013. Potency, µM (titrated, usually from 46.1 µM), for inactives: at the top dose activity, negative = less viability, usual class: cytotoxic. HT-1080-NT fibrosarcoma viability, CellTiter-Glo ATP luminescence, 48 h;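 note: NT is the 2HG producing partner of a matched IDH1 knockdown line; potency is the fitted concentration of half-maximal effect; 0% = DMSO-treated cells and -100% = media-only wells without cells; nearly all actives have a fitted effect of over 55% in size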
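Viability of the 2HG-overproducing fibrosarcoma line after 48 hours of compound exposure at 37 degrees C was determined by luminescence with CellTiter-Glo, and concentration-effect curves were then fitted and categorized.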
HT1080 IDH1KD tx: qHTS for induction of synthetic lethality in tumor cells producing 2HG: qHTS for the HT-1080-IDH1KD cell line. HT-1080 IDH1 knockdown viability, ATP luminescence, 48 h. Potency, µM (titrated, usually from 46.1 µM), without a hit: at the top dose activity, negative = toxicity, hits mostly cytotoxic. hit rate 2% among 360,000. AID 686971, 2013;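 note: potency is the fitted concentration of half-maximal effect; 0% = DMSO wells and -100% = cell-free medium wells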
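% activity derives from luminescence (CellTiter-Glo), normalised to DMSO and no-cell wells. HT-1080-IDH1KD cells, 750/well, had 48 h compound exposure at 37 °C.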
An asterisk follows results filed as active; i = inactive; ? = inconclusive; nt = no result shown. Sampled rows, rich in hits. Any-hit rate of the full collection: about 8.8%. Unless noted, calls come from the whole dose curve; as a rule, active = well fitted curve in the direction sought with a large enough effect; inconclusive = small, poorly fitted or top-dose-only effect, or another doubt; inactive = no such curve, though single readings can be large; an effect the other way counts as inactive or inconclusive. Unless noted, % is set by controls: 0 for no effect and ±100 for the full control effect.

SMILES	IL-1B inflam inh	KB-V1 cytotox	KB-3-1 cytotox	HT1080-NT tox	HT1080 IDH1KD tx
O=C1NC[C@H](Cc2ccccc2)N(C[C@@H]2CCCN2C[C@H](Cc2ccccc2)N2C[C@H](Cc3ccc(O)cc3)N(CCc3ccccc3)C(=O)C2=O)C1=O	-60.3*	i	?	?	?
Cn1c(SCC(=O)NC2CCCC2)nnc1-c1ccncc1	20.4	i	i	-3.4%	2.7%
CC(C)NCC(O)(c1ccc(Cl)cc1)c1ccc(Cl)cc1	-83.6*	i	i	-17.2%	-16.1%
COc1cc(NC(=O)CCC(=O)N2CCN(S(=O)(=O)c3ccc(C)cc3)CC2)cc(OC)c1	-0.5	18.4µM*	i	-10.4%	-4.2%
CCOC(=O)C1=C(C)NC(C)=C(C(=O)OCC)C1c1ccc(OC)cc1	14.5	i	i	-15.7%	-27.5%
Cc1cc(C)n2nc(SCCC(=O)NCCc3ccccc3)nc2n1	51.1	14.6µM*	i	-3.5%	-0.1%
COc1ccc(NC(=O)C(Cc2ccccc2)NS(=O)(=O)c2ccc3c(c2)oc(=O)n3C)c(OC)c1 (stereo not drawn)	nt	i	i	nt	nt
COc1cccc(S(=O)(=O)Nc2ccc(C(O)(C(F)(F)F)C(F)(F)F)cc2)c1	-2.7	i	i	?	?
CC1(C)CC[C@]2(C(=O)O)CC[C@]3(C)C(=CC[C@@H]4[C@@]5(C)CC[C@H](O[C@@H]6O[C@H](C(=O)O)[C@@H](O)[C@H](O[C@@H]7OC[C@H](O)[C@H](O)[C@H]7O)[C@H]6O)C(C)(C)[C@@H]5CC[C@]43C)[C@@H]2C1	-110.3*	i	i	18.4µM*	?
COC(=O)CN1C(=S)N(c2ccc(F)cc2)C(=O)C1CC(=O)Nc1ccc(OC)cc1 (stereo not drawn)	-1.2	i	i	11.4%	-0.7%
CC[N+]1(C)CCC(O)(c2ccc(OC)cc2)C(C(=O)c2ccc(OC)cc2)C1 (stereo not drawn)	-77.9*	?	?	?	4.61µM*
O=c1[nH]cnc2n[nH]nc12	nt	?	1.46µM*	nt	nt
Cc1ccc(Cl)cc1NC(=O)c1cccc(OC(F)F)c1	-5.4	18.4µM*	i	-9.5%	-11.2%
COC(=O)/C(N=Nc1cccc(C(F)(F)F)c1)=C(\C)O	2.8	5.8µM*	?	13.8%	16.8%
CC1(C(=O)NS(=O)(=O)c2ccccc2)CCN1C(=O)CCc1ccc(Cl)cc1Cl (stereo not drawn)	20.9	i	i	6.1%	11.9%
Cc1[nH]c(=O)c(C(=O)/C=C/c2ccccc2F)c2c1CCCC2	-97.2*	6.51µM*	6.51µM*	7.94µM*	7.94µM*
CCOC(=O)Cc1csc(NC(=O)CS(=O)(=O)Cc2ccccc2)n1	-8.8	i	i	19.0%	16.3%
COc1ccc(CN(C(=O)c2snc(C(N)=O)c2N)C(CC(C)C)C(=O)NC2CCCCC2)cc1 (stereo not drawn)	-71.0*	i	i	-29.0%	?
CC[N+](CC)(CC#Cc1ccccc1)CC#Cc1ccccc1	-80.7*	i	8.2µM*	?	-27.9%
CC(C)CCNC(=O)C(CC(C)C)N(Cc1ccc2c(c1)OCO2)C(=O)c1snc(C(N)=O)c1N (stereo not drawn)	-57.1*	?	i	-7.6%	-15.6%
CC1CCCN(CCOCCOc2ccc(Br)cc2Cl)C1 (stereo not drawn)	?	i	?	?	?
CCOc1ccc(C(=O)Nc2ccc(-c3nc4ccccc4o3)cc2)cc1[N+](=O)[O-]	nt	?	i	nt	nt
O=C1c2ccccc2C(=O)N1CCCCSc1nnc(-c2ccc(OC(F)F)cc2)o1	-13.5	3.26µM*	i	11.8%	4.8%
COCC(=O)N/N=C(\C)CC(=O)NCc1ccco1	5.1	i	i	29.0%	8.2%
O=C(NC1CCCC1)C(c1ccccc1)N(Cc1ccc2c(c1)OCO2)C(=O)Cc1cccs1 (stereo not drawn)	-24.3	i	?	-20.3%	-18.6%
SMILES	IL-1B inflam inh	KB-V1 cytotox	KB-3-1 cytotox	HT1080-NT tox	HT1080 IDH1KD tx
Cc1cccc(OCc2n(CC(=O)OC3CC(C)CCC3C(C)C)c3ccccc3[n+]2C)c1 (stereo not drawn)	-97.6*	?	?	18.4µM*	8.2µM*
CCN1CCN(c2ncc3c(n2)CC(c2ccc(OC)c(OC)c2)CC3=O)CC1 (stereo not drawn)	11.7	20.6µM*	16.4µM*	11.2µM*	12.6µM*
O=C(NCC1CCCO1)c1cc2ccccc2cc1O (stereo not drawn)	5.1	i	i	-13.5%	3.4%
O=C(NCCCN1CCOCC1)C(=O)NCC1OCCN1S(=O)(=O)c1ccc(Cl)cc1 (stereo not drawn)	2.3	i	i	20.7%	7.0%
CC(C)Oc1ccc(/C=N/NC(N)=S)cc1	2.1	14.6µM*	?	?	14.6µM*
Cc1cc(Cl)ccc1NC(=O)CCn1nc(C)c2c(C)n(-c3ccccc3)nc2c1=O	nt	i	i	nt	nt
COc1ccc(-n2c(=O)c3ccccc3n(CC(=O)NCCc3ccccc3)c2=O)c(OC)c1	nt	?	i	nt	nt
CCOc1ccc(OCC)c(-c2c(=O)n(OCc3ccccc3Br)c3ccccc3[n+]2[O-])c1	-28.4	i	i	-0.9%	-23.8%
COc1ccc(C)cc1NC(=O)c1nnn(Cc2cccc(F)c2)c1N	-3.9	i	?	?	4.11µM*
CCCOc1ccc(/C=C/c2c([N+](=O)[O-])c(=O)n(C)c(=O)n2C)cc1	-76.6*	i	i	0.8%	-9.9%
CC(C)c1ccc(S(=O)(=O)c2nnn3c2nc(N2CCCCC2)c2ccccc23)cc1	-3.6	i	i	0.6%	8.0%
COc1ccc(NC(=O)Nc2nc3c(s2)CCCC3)cc1	-52.4*	i	i	4.6%	11.5%
O=C(c1ccccc1)c1ccc2cc(O)ccc2c1	-54.3*	?	?	?	?
CCOc1ccc(C(=O)n2cc(C(=O)OC)c3ccccc32)cc1	1.6	i	i	-15.0%	?
COc1cccc(N(C(=O)c2snc(C(N)=O)c2N)C(C(=O)NCC2CCCO2)c2ccc3ncccc3c2)c1 (stereo not drawn)	-9.9	?	i	-7.0%	24.1%
OCCN1CCN(C2CCC(c3ccc(F)cc3)c3ccc(F)cc32)CC1 (stereo not drawn)	-75.7*	?	?	18.4µM*	23.1µM*

Assay outcomes as filed in PubChem BioAssay.
